# Laboratory results published in PubChem BioAssay (EPA / NIEHS).
# Calls of active or inactive are those of the source. The calls were made as follows: active = hit-call score of the fitted dose curve at least 0.9, where 1 is the maximum; inactive = score below 0.9.
# Test: ATG_E_Box_CIS: Attagene CIS-FACTORIAL HepG2 Assay for human Enhancer Box (E-box) (AID 2282936)
# Details: HepG2 E-box cis-reporter transcription, actives raise or lower the signal
# Method in brief: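 Transiently transfected HepG2, endogenous TF-driven reporters, 24 h dosing. Readout: RT-PCR plus capillary electrophoresis of fluorescent reporter fragments. Gain or loss of signal fitted bidirectionally against DMSO baseline.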
row,Structure (SMILES),outcome
1,c1ccc2c(c1)Cc1ccccc1-2,inactive
2,CN1CCN(c2ccccc2/C=C2\SCCN(c3ccc(Cl)c(Cl)c3)C2=O)CC1,inactive
3,FC(F)(I)C(F)(F)C(F)(F)C(F)(F)C(F)(F)C(F)(F)I,inactive
4,CCC(C)(C)C1CCC(O)CC1 (configuration not stated),inactive
5,CCc1ccc(CCOc2ccc(CC3SC(=O)NC3=O)cc2)nc1 (configuration not stated),inactive
6,CC(C)(C)CC(C)(C)c1ccc(O)c(-n2nc3ccccc3n2)c1,inactive
7,CC(C)(C)c1ccc(O)c(C(C)(C)C)c1,inactive
8,N#C[C@@H]1CC(F)(F)CN1C(=O)CNC1CC2CCC(C1)N2c1ncccn1 (some centres not stated),inactive
9,NC(=O)N1C(=O)C(C(=O)c2cc(Cl)cs2)c2cc(F)c(Cl)cc21 (configuration not stated),inactive
10,CCCCCCCCCCCCCCCS(=O)(=O)Oc1ccccc1,inactive
11,CCCCCCCC(=O)O,inactive
12,Cc1cc(CCN2CCN(c3nsc4ccccc34)CC2)cc2c1NC(=O)CC2(C)C,inactive
13,COCC(C)O (configuration not stated),inactive
14,CCCCC(CC)COC(=O)CCCCC(=O)OCc1ccccc1 (configuration not stated),inactive
15,COc1ccc([N+](=O)[O-])cc1N,inactive
16,CCOC(=O)CC(O)(CC(=O)OCC)C(=O)OCC,inactive
17,CCCCCCCCC(=O)O,inactive
18,Cc1cc(C)c(O)c(C)c1,inactive

row,Structure (SMILES),outcome
1,C#C[C@]1(O)CC[C@H]2[C@@H]3CCC4=CC(=O)CC[C@@H]4[C@H]3CC[C@@]21C,inactive
2,CCCCC[C@H](O)CC(=O)CCc1ccc(O)c(OC)c1,inactive
3,NCC(F)(F)C(F)(F)C(F)(F)C(F)(F)C(F)(F)C(F)(F)C(F)(F)F,inactive
4,O=[N+]([O-])c1ccc(O)cc1,inactive
5,COC(=O)CCCCC(=O)OC,inactive
6,CC(C)CCCCCCOC(=O)CCCCC(=O)OCCCCCCC(C)C,inactive
7,CC(C)(C)c1cc(C(C)(C)C)c(O)c(C(C)(C)C)c1,inactive
8,CCCCCCCCCCCCN1CCCC1=O,inactive
9,Oc1cc2ccccc2c2ccccc12,inactive
10,C[C@@H]1C[C@H]2[C@@H]3CCC4=CC(=O)C=C[C@]4(C)[C@@]3(F)[C@@H](O)C[C@]2(C)[C@@]1(O)C(=O)COP(=O)(O)O,inactive
11,COc1cc(CCC(=O)CC(=O)CCc2ccc(O)c(OC)c2)ccc1O,inactive
12,O=c1c(-c2ccc(O)cc2)coc2cc(O)ccc12,inactive
13,CN(C)C=O,inactive
14,Cc1oc(-c2ccccc2)nc1CCOc1ccc(C[C@H](Nc2ccccc2C(=O)c2ccccc2)C(=O)O)cc1,inactive
15,OC1CCC(C2CCCCC2)CC1 (configuration not stated),inactive
16,CCCCCCCCOC(=O)CCCCCCCCC(=O)OCCCCCCCC,inactive
17,CC(O)C(=O)O (configuration not stated),inactive
18,CCc1nn(C2CCCCC2)c2cc(C3(C#N)CCC(C(=O)O)CC3)ccc12 (configuration not stated),inactive

# Test: ATG_M_61_CIS: Attagene CIS-FACTORIAL HepG2 Assay for M61 Transcription Factor (Internal Marker) (AID 2282937)
# Details: HepG2 Attagene CIS-FACTORIAL M61 internal marker reporter; actives raise or lower the signal
# Method in brief: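 Cells were transfected with reporter units under cis-regulatory promoters, treated with chemicals for 24 h, then lysed for RNA. Reporter transcripts were quantified by RT-PCR and capillary electrophoresis, and activity was fitted bidirectionally against DMSO.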
row,Structure (SMILES),outcome
1,c1ccc2c(c1)Cc1ccccc1-2,inactive
2,CN1CCN(c2ccccc2/C=C2\SCCN(c3ccc(Cl)c(Cl)c3)C2=O)CC1,inactive
3,FC(F)(I)C(F)(F)C(F)(F)C(F)(F)C(F)(F)C(F)(F)I,inactive
4,CCC(C)(C)C1CCC(O)CC1 (configuration not stated),inactive
5,CCc1ccc(CCOc2ccc(CC3SC(=O)NC3=O)cc2)nc1 (configuration not stated),inactive
6,CC(C)(C)CC(C)(C)c1ccc(O)c(-n2nc3ccccc3n2)c1,inactive
7,CC(C)(C)c1ccc(O)c(C(C)(C)C)c1,inactive
8,N#C[C@@H]1CC(F)(F)CN1C(=O)CNC1CC2CCC(C1)N2c1ncccn1 (some centres not stated),inactive
9,NC(=O)N1C(=O)C(C(=O)c2cc(Cl)cs2)c2cc(F)c(Cl)cc21 (configuration not stated),inactive
10,CCCCCCCCCCCCCCCS(=O)(=O)Oc1ccccc1,inactive
11,CCCCCCCC(=O)O,inactive
12,Cc1cc(CCN2CCN(c3nsc4ccccc34)CC2)cc2c1NC(=O)CC2(C)C,inactive
13,COCC(C)O (configuration not stated),inactive
14,CCCCC(CC)COC(=O)CCCCC(=O)OCc1ccccc1 (configuration not stated),inactive
15,COc1ccc([N+](=O)[O-])cc1N,inactive
16,CCOC(=O)CC(O)(CC(=O)OCC)C(=O)OCC,inactive
17,CCCCCCCCC(=O)O,inactive
18,Cc1cc(C)c(O)c(C)c1,inactive

row,Structure (SMILES),outcome
1,C#C[C@]1(O)CC[C@H]2[C@@H]3CCC4=CC(=O)CC[C@@H]4[C@H]3CC[C@@]21C,inactive
2,CCCCC[C@H](O)CC(=O)CCc1ccc(O)c(OC)c1,inactive
3,NCC(F)(F)C(F)(F)C(F)(F)C(F)(F)C(F)(F)C(F)(F)C(F)(F)F,inactive
4,O=[N+]([O-])c1ccc(O)cc1,inactive
5,COC(=O)CCCCC(=O)OC,inactive
6,CC(C)CCCCCCOC(=O)CCCCC(=O)OCCCCCCC(C)C,inactive
7,CC(C)(C)c1cc(C(C)(C)C)c(O)c(C(C)(C)C)c1,inactive
8,CCCCCCCCCCCCN1CCCC1=O,inactive
9,Oc1cc2ccccc2c2ccccc12,inactive
10,C[C@@H]1C[C@H]2[C@@H]3CCC4=CC(=O)C=C[C@]4(C)[C@@]3(F)[C@@H](O)C[C@]2(C)[C@@]1(O)C(=O)COP(=O)(O)O,inactive
11,COc1cc(CCC(=O)CC(=O)CCc2ccc(O)c(OC)c2)ccc1O,inactive
12,O=c1c(-c2ccc(O)cc2)coc2cc(O)ccc12,inactive
13,CN(C)C=O,inactive
14,Cc1oc(-c2ccccc2)nc1CCOc1ccc(C[C@H](Nc2ccccc2C(=O)c2ccccc2)C(=O)O)cc1,inactive
15,OC1CCC(C2CCCCC2)CC1 (configuration not stated),inactive
16,CCCCCCCCOC(=O)CCCCCCCCC(=O)OCCCCCCCC,inactive
17,CC(O)C(=O)O (configuration not stated),inactive
18,CCc1nn(C2CCCCC2)c2cc(C3(C#N)CCC(C(=O)O)CC3)ccc12 (configuration not stated),inactive
